# Source: PubChem BioAssay AID652268 (The Scripps Research Institute Molecular Screening Center, 2013)
# Screen size: about 1,600 compounds; about 160 (10%) were called active. Only a sample is shown. Values without a mark were called inactive. Rule as the data show it: active = activation above about 1.3%; inactive = the rest.
# Experiment: parental HEK293-CNG cell agonism artefacts – fluorescence, high throughput, counter-screen for GalR3 antagonist project (AID 652268)
# Settings: HEK293-CNG parental cells, cAMP membrane potential fluorescence; at 3 µM; hits give high values; normalised: DMSO wells 0%, forskolin wells 100%
row,SMILES,activation
1,Cc1ccc(S(=O)(=O)N2CCN(C(=O)COC(=O)c3c(C)cc(C)cc3C)CC2)c(C)c1,0.55%
2,Nc1nc(NCC(=O)O)nc(N2CCCCCC2)c1[N+](=O)[O-],0.22%
3,OC[C@@H]1CN(Cc2ccc(-c3ccccc3)cc2)C[C@H](n2cnc3c(NC4CCCC4)ncnc32)O1,-0.91%
4,Cc1c(C=O)c2ccccc2n1CC(=O)O,0.2%
5,O=C(CC1C(=O)NCCN1CC(c1ccccc1)c1ccccc1)NCCc1cn[nH]c1 (configuration not stated),0.5%
6,COCCNC(=O)/C(C#N)=C/c1cccc(OCc2ccccc2)c1,0.53%
7,O=C(CC(O)(C(F)(F)F)C(F)(F)F)Nc1ccc(Cl)c(Cl)c1,1.84% (active)
8,CC(=O)c1c(C)[nH]c(C(=O)COC(=O)c2cccc(S(=O)(=O)N(C)c3ccccc3)c2)c1C,-0.83%
9,COc1ccc(-c2[nH]nc3c2C(c2ccncc2)C(C#N)=C(N)O3)cc1 (configuration not stated),0.22%
10,CCc1ccc(-c2nc(SCC(=O)NC3CCCC3)n[nH]2)cc1,0.04%
11,COc1ccc(-c2csc(-c3cccs3)n2)cc1OC,0.07%
12,c1coc(CNc2ncnc3ccccc23)c1,0%
13,CC1(C)CC(N2CCN(C(c3ccccc3)c3ccccc3)CC2)=CC(=[N+]2CCCCC2)C1,10.7% (active)
14,Cc1ccc(F)cc1NC(=O)Cc1nn(C)c(=O)c2ccccc12,0.14%
15,CSc1nc(N(C)NC(=O)c2cccc(C)c2)c2ccccc2n1,2.12% (active)
16,Cn1c(CN2CCOCC2)nc2cc(NC(=O)c3ccc(Cl)cc3)ccc21,0.05%
17,COCCN1Cc2cccc(C(=O)Nc3ccccc3OC)c2C1=O,0.15%
18,COc1ccc(C2CC(=O)Nc3sc(=N)c4c(N)c(C#N)c(N)nc4c32)cc1OC (configuration not stated),-0.03%
19,O=C(Nc1ccc(CSc2ccccc2)cc1)c1ccc(CN2CCOCC2)cc1,-1.27%
20,CCOc1cc(C(=O)N2CCc3cc(OC)c(OC)cc3C2)ccc1OC(F)F,1.51% (active)
21,CCOC(=O)c1c(NC(=O)CSc2nccc(=O)[nH]2)sc(C)c1C,-1.63%
22,CSc1nccc(NC(=O)c2ccc(C(C)(C)C)cc2)n1,0.22%
23,Cn1cnc([N+](=O)[O-])c1Nc1ccccc1O,0.12%

row,SMILES,activation
1,CC(CCc1ccccc1)NCC(O)c1cccc([N+](=O)[O-])c1 (configuration not stated),0.27%
2,Nc1ncnc2c1ncn2C1OC(CO)CC1O (configuration not stated),-0.01%
3,COc1cc(NC(=O)c2cc([N+](=O)[O-])ccc2Br)ccc1NC(=O)c1ccco1,-0.55%
4,O=C(/C=C/c1c(F)cccc1Cl)Nc1nn[nH]n1,0.23%
5,Cn1c(N)c(C(=O)COC(=O)c2cnc(Cl)c(Cl)c2)c(=O)n(C)c1=O,0.4%
6,COc1ccc(CCNc2nc3ccc(C)cc3n3cnnc23)cc1OC,0.25%
7,CCCCNC(=O)c1ccccc1NC(=O)C1=C(C)OCCS1,-0.01%
8,COc1ccc(NS(=O)(=O)c2ccc(NC(=O)c3ccc(N(C)S(C)(=O)=O)cc3)cc2)cc1,-0.8%
9,CC(=O)N1CCCc2cc(S(=O)(=O)N3CCCC(C(=O)N4CCN(c5cccc(Cl)c5)CC4)C3)ccc21 (configuration not stated),-1.04%
10,CCCn1nc(C(=O)NNC(=O)CSCC(=O)Nc2cc(C)on2)c2ccccc2c1=O,0.16%
11,COc1ccc(C2Nc3ccccc3C(=O)N2c2ccc(Cl)cc2)cc1Cn1cc([N+](=O)[O-])cn1 (configuration not stated),-0.27%
12,CCNC(=S)Nc1ccc(OC(F)(F)F)cc1,-0.01%
13,COc1ccc(OC)c(NC(=O)CSc2nc(N)c(-c3ccccc3)c(=O)[nH]2)c1,0.95%
14,CC(=O)OC(C)C[N+](C)(C)C (configuration not stated),0.43%
15,Cn1nccc1C(=O)NC1CCCc2c1cnn2-c1ccc(F)cc1F (configuration not stated),-0.59%
16,Cc1c(Cl)cccc1NC(=O)CSc1ccc(-c2cccnc2)nn1,0.04%
17,CCCOc1ccc(Cc2c(Cl)nc(SC)nc2NC)cc1,1.12%
18,CC(C)[C@@H](C(=O)OCC(=O)c1ccc2c(c1)NC(=O)CO2)N1C(=O)c2ccccc2C1=O,0.06%
19,CCn1c(-c2cc(OC)ccc2OC)csc1=Nc1c(C)n(C)n(-c2ccccc2)c1=O,0.13%
20,CCOc1ccc(C(C)=O)cc1COC(=O)c1cnc(Cl)c(Cl)c1,4.48% (active)
21,CCN(CC(=O)NCc1ccc(Cl)cc1)C(=O)CSc1ccccc1,-0.45%
22,COc1cc(Cl)c(C)cc1NC(=O)[C@@H]1CCCN1C(=O)c1cccs1,-0.08%
23,O=C(Nc1ccccc1Cl)/C(Cl)=C(\Cl)S(=O)c1ccccc1 (configuration not stated),3.18% (active)

row,SMILES,activation
1,CN(Cc1cccnc1)C(=O)c1cc(COc2ccc3ncccc3c2)on1,-0.15%
2,COC(=O)c1ccc(/C=N/N2C(C)CCCC2C)cc1 (configuration not stated),0.27%
3,CCN1/C(=C\c2ccc3ccccc3[n+]2CC)Sc2cc(C)ccc21,8.28% (active)
4,C[C@@]12C(=O)N(c3cccc(Br)c3)C(=O)N1[C@H](c1ccc(Cl)cc1)[C@@H]1C(=O)N(C3CCCCC3)C(=O)[C@@H]12,-2.49%
5,CCOC(=O)c1cc2n(c1C)-c1ccccc1C2=O,0.34%
6,C=CCC1(CC=C)CCCN1C(=O)c1cc(COc2ccc(-n3cncn3)cc2)on1,-0.46%
7,COc1ccc(C(=O)COC(=O)COc2ccc(C)c(C)c2)cc1,0.4%
8,CNC(=O)NC(=O)CSc1nnc(-c2ccc(F)cc2)n1CC1CCCO1 (configuration not stated),0.01%
9,COc1cc(C(=O)Nn2c(O)c(C3=c4ccccc4=NC3=O)sc2=S)ccc1O,-0.64%
10,Cc1nc2ccccc2cc1OCc1ccc(F)cc1,1.08%
11,COc1ccc(N(C(=O)CNC(=O)c2ccco2)C(C(=O)NCC2CCCO2)c2ccccc2)cc1Cl (configuration not stated),-0.24%
12,CSc1nc(N)c(C#N)c(-c2ccccc2Cl)c1C#N,-0.24%
13,NC(=O)c1ccc(NC(=O)COC(=O)C(Cc2ccccc2)NC(=O)c2ccccc2)cc1 (configuration not stated),-0.37%
14,c1ccc(Cc2ccc(OCCn3ccnc3)cc2)cc1,-0.02%
15,COC(=O)c1cccc([N+](=O)[O-])c1CS(=O)(=O)c1ccc(C)cc1,-0.01%
16,C#Cc1ccc(NC(=O)C2(C)CCN2C(=O)Cc2ccc(-c3ccccc3)cc2)cc1 (configuration not stated),-0.7%
17,CC(C)(CNC(=O)c1ccc(Cl)c(S(=O)(=O)N2CCc3ccccc3C2)c1)N1CCOCC1,-0.38%
18,Nc1nonc1-n1nnc(C(=O)N/N=C/c2cc(Br)ccc2O)c1CSC1=NCCS1,0.22%
19,CCOc1ccc(Br)cc1CSC(=N)N,3.59% (active)
20,O=C(NC(Nc1nc2ccc([N+](=O)[O-])cc2s1)(C(F)(F)F)C(F)(F)F)c1ccccc1,9.23% (active)
21,COc1cc2c(cc1OC)C(c1cccc([N+](=O)[O-])c1)=NCC2,0.46%
